Reference: PubChem BioAssay (NCATS)
Inconclusive results are not listed. Calls of active or inactive are those of the source. Unless noted, calls come from the whole dose curve; as a rule, active = well fitted curve in the direction sought with a large enough effect; inconclusive = small, poorly fitted or top-dose-only effect, or another doubt; inactive = no such curve, though single readings can be large; an effect the other way counts as inactive or inconclusive.

Tests used:
[1] = target: Cytochrome P450 3A4 (Homo sapiens) (UniProt P08684); assay: qHTS Assay for Inhibitors and Substrates of Cytochrome P450 3A4 (AID 884); note: % is set by controls: 0 for no effect and ±100 for the full control effect; nearly all actives have a fitted effect of over 50% in size
Chain of Cytochrome P450 3A4 (Homo sapiens) (P08684 whole entry, looked up): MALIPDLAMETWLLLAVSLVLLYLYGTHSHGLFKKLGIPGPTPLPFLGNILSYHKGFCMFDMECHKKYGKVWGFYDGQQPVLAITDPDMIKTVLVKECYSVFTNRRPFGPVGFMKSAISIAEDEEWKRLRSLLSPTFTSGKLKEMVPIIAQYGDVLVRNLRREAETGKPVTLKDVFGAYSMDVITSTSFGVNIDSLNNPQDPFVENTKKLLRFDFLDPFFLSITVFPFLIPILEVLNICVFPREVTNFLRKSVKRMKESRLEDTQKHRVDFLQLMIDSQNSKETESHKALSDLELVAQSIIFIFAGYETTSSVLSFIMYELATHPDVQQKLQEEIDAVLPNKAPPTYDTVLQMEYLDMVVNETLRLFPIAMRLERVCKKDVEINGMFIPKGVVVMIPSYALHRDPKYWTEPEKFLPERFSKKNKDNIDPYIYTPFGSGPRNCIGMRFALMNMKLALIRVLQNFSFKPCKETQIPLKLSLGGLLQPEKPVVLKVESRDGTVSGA
Procedure, shortened: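 20 nM human CYP3A4 with 25 uM Luciferin-PPXE (at KM) in 200 mM KPO4, preincubated 10 min with compound; NADPH regeneration started a 60 min RT reaction. Luciferin detected by luminescence, normalized to 57 uM ketoconazole as full inhibition.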

[2] = qHTS Assay for Lipid Storage Modulators (AID 1519; calls by dose curve); conditions: Drosophila S3 cells, BODIPY lipid droplet/cell ratio, laser cytometry, cells loaded with oleic acid; for activity change, negative = inhibition: at 57.5 µM (top of the series)
Procedure, shortened: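 Cells seeded at 5,000 per well were treated with compounds over a concentration series and loaded with oleic acid (400 uM, as added). Lipid droplet fluorescence (488 nm excitation, 500-530 nm channel) was read by laser-scanning cytometry and normalized to 20 uM Triacsin C.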

[3] = target: DNA dC->dU-editing enzyme APOBEC-3G (Homo sapiens) (UniProt Q9HC16); assay: qHTS for inhibitors of Vif-A3G interactions: Validation (AID 588379); note: 0% is about no effect
Chain of DNA dC->dU-editing enzyme APOBEC-3G (Homo sapiens) (Q9HC16 whole entry, looked up): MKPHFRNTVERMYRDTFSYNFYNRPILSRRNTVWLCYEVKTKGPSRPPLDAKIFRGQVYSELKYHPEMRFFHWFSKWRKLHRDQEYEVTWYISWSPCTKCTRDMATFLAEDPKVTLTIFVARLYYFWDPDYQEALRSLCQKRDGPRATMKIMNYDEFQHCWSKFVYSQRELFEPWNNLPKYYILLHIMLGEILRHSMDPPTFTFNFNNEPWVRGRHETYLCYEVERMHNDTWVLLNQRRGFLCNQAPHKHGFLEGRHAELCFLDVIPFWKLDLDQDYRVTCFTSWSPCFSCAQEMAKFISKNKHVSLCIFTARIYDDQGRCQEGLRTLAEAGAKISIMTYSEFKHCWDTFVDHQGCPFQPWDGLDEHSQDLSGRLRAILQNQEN
Procedure, shortened: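 HeLa cells stably expressing Vif and A3G-eYFP, 700 cells/well, incubated overnight at 37 deg C, then exposed to compound overnight at 37 deg C. Inhibition of Vif-mediated degradation read as increased yellow fluorescence (Ex 488/Em 500-530) by laser-scanning cytometry.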

[4] = Confirmation and Secondary Assay for Modulators of Hemoglobin Beta Chain Splicing at IVS2 705 locus (AID 930);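 note: HeLa cells stably expressing the EGFP-705 splicing reporter; GFP fluorescence per well restored by corrected splicing of the IVS2-705 intron in EGFP; % of control where 0% means no effect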
Procedure, shortened: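 Assay measures total GFP intensity per well in HeLa EGFP-705 cells after 2 days with compound; mis-splicing normally truncates EGFP, so fluorescence indicates corrected splicing.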

[5] = target: Estrogen receptor (Homo sapiens) (UniProt P03372); assay: qHTS assay for small molecule antagonists of estrogen receptor alpha signaling (AID 588513; active = well fitted curve in the direction sought with a large enough effect in the signal ratio, with a control signal flat, not every such curve was filed as active; the % refers to the signal ratio; note: % is set by controls: 0 for no effect and ±100 for the full control effect)
Chain of Estrogen receptor (Homo sapiens) (P03372 whole entry, looked up): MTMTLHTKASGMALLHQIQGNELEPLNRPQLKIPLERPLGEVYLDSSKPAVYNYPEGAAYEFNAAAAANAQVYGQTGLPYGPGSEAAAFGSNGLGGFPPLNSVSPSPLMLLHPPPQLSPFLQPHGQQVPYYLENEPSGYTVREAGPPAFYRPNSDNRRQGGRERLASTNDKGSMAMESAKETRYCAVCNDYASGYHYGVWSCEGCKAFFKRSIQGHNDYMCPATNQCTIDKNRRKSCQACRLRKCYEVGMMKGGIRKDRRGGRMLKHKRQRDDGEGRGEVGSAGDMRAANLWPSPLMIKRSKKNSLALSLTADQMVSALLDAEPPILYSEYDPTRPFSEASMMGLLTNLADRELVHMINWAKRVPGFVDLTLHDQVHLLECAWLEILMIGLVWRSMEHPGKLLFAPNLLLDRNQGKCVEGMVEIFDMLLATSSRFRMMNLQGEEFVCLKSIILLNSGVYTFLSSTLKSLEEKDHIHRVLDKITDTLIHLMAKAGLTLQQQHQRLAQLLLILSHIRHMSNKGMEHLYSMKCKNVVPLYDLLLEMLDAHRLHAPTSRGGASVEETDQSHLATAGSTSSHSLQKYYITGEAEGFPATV
Procedure, shortened: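 ER-alpha-UAS-bla GripTite HEK 293 cells in medium with 2% charcoal/dextran-treated FBS were preincubated 4 h at 37 C, dosed with compound (1:2 titration), stimulated with 0.5nM 17-beta-estradiol for 18 h, then read by CCF4 beta-lactamase fluorescence.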

[6] = target: Estrogen receptor (Homo sapiens) (UniProt P03372); assay: qHTS assay for small molecule agonists of estrogen receptor alpha signaling (AID 588514; calls by dose curve;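 note: 0% = vehicle only and 100% = reference agonist; nearly all actives have a fitted effect of over 70% in size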)
Procedure, shortened: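 Reporter-gene assay. […] controls beta-lactamase in HEK 293 GripTite cells; after 18 hrs with compound, CCF4 substrate is added for 2 hrs and fluorescence is read.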

[7] = target: Glucocorticoid receptor (Homo sapiens) (UniProt P04150); assay: qHTS assay for small molecule agonists of glucocorticoid receptor signaling (AID 588532; active = well fitted curve in the direction sought with a large enough effect in the signal ratio, with a control signal flat; the % refers to the signal ratio;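 note: 100% = dexamethasone at 0.1 µM and 0% = DMSO only wells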); conditions: HeLa MMTV-bla, beta-lactamase ratio, agonist, 18 h; stronger effect = higher value; percent of dexamethasone control, DMSO zero
Procedure, shortened: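 MMTV-bla HeLa beta-lactamase reporter cells in 1% charcoal/dextran FBS medium, compounds up to 92 uM for 18 h at 37 C, CCF4 readout; normalized to 0.1 uM dexamethasone (100%), EC50 and efficacy from Hill fits.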

[8] = target: Peroxisome proliferator-activated receptor delta (Homo sapiens) (UniProt Q03181); assay: qHTS assay for small molecule agonists of peroxisome proliferator-activated receptor delta signaling (AID 588534; calls by dose curve;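 note: 0% = DMSO basal wells and 100% = positive control agonist at 10 µM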)
Chain of Peroxisome proliferator-activated receptor delta (Homo sapiens) (Q03181 whole entry, looked up): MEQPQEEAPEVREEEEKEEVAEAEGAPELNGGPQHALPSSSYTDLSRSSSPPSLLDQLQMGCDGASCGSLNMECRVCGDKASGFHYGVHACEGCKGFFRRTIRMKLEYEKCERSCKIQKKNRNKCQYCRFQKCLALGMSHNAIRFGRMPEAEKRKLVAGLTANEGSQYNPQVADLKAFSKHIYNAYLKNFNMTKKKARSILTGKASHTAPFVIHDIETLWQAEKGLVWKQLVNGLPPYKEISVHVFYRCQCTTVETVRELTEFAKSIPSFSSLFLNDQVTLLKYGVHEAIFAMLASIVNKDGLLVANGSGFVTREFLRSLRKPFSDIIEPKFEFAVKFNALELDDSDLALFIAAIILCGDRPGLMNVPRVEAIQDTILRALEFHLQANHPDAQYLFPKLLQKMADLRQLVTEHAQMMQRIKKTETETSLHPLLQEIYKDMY
Procedure, shortened: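 Reporter cells were plated and held 5 hrs at 37 C before compounds were added. After 18 hrs at 37 C, CCF4 dye was loaded for 2 hrs at RT and fluorescence measured.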

[9] = qHTS assay for small molecule antagonists of peroxisome proliferator-activated receptor delta signaling (AID 588535; active = well fitted inhibition curve with a large enough effect in the signal ratio, with a control signal flat, not every such curve was filed as active; the % refers to the signal ratio;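 for max response: cells co-treated with a PPAR-delta agonist as stimulator during compound exposure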); conditions: HEK293T PPARd-UAS-bla, beta-lactamase FRET ratio, 18 h; 460 nm channel
Procedure, shortened: (§1)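 Cells were seeded at 4000 per well in assay medium containing 2% charcoal/dextran FBS and held 5 hrs at 37 C. Compounds were then added for 18 hrs. CCF4 substrate was applied for 2 hrs at room temperature before fluorescence reading.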

[10] = target: Peroxisome proliferator-activated receptor delta (Homo sapiens) (UniProt Q03181); assay: as above
Procedure, shortened: as §1

[11] = target: Peroxisome proliferator-activated receptor gamma (Homo sapiens) (UniProt P37231); assay: qHTS assay for small molecule agonists of peroxisome proliferator-activated receptor gamma signaling (AID 588536; active = well fitted curve in the direction sought with a large enough effect in the signal ratio, with a control signal flat, not every such curve was filed as active; the % refers to the signal ratio;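 note: 0% = DMSO basal wells and 100% = rosiglitazone at 2 µM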)
Chain of Peroxisome proliferator-activated receptor gamma (Homo sapiens) (P37231 whole entry, looked up): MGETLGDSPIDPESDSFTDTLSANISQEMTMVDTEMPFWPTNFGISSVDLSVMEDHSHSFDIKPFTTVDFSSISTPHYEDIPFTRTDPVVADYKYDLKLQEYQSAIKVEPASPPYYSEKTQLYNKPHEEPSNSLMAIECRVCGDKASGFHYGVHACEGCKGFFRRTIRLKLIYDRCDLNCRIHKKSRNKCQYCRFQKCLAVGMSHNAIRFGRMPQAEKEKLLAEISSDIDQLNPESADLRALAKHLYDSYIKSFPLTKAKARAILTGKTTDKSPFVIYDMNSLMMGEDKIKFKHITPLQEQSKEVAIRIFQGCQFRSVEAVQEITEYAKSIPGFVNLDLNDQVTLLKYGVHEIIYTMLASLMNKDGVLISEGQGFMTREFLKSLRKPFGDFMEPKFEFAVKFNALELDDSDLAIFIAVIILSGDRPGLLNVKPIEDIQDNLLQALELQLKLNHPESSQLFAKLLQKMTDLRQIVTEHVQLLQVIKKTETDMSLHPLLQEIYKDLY
Procedure, shortened: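 Test agents, titrated, stimulated HEK293 UAS-bla cells overnight (16 h, 37 C). Substrate CCF4 was then added for two hours at room temperature before fluorescence reading.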

[12] = target: Vitamin D3 receptor (Homo sapiens) (UniProt P11473); assay: qHTS assay for small molecule antagonists of vitamin D receptor signaling (AID 588541; calls by dose curve;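 note: receptor activated by calcitriol during compound treatment; % is set by controls: 0 for no effect and ±100 for the full control effect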)
Chain of Vitamin D3 receptor (Homo sapiens) (P11473 whole entry, looked up): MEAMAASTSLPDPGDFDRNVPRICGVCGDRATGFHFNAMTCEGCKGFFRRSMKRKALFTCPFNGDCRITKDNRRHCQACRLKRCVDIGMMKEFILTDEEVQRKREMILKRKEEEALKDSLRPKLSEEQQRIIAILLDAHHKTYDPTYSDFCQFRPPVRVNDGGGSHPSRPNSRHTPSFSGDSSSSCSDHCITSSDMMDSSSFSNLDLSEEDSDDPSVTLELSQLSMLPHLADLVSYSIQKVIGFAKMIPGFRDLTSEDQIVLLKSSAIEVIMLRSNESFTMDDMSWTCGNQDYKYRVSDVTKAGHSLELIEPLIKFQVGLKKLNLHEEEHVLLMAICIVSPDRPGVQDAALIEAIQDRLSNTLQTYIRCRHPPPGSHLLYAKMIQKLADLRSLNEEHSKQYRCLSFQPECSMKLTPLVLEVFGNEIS
Procedure, shortened: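 VDR-UAS-bla HEK293T cells in 2% charcoal-stripped FBS were stimulated with 1-alpha,25-dihydroxyvitamin D3 (3 nM final) plus compound for 16 h at 37 C. The beta-lactamase CCF4 readout was normalized to 50 nM agonist and DMSO, and Hill fits gave IC50.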

[13] = target: Vitamin D3 receptor (Homo sapiens) (UniProt P11473); assay: qHTS assay for small molecule agonists of vitamin D receptor signaling (AID 588543; calls by dose curve;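 note: 0% = DMSO basal and 100% = reference agonist control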)
Procedure, shortened: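 GeneBLAzer VDR-UAS-bla HEK293T cells in 2% charcoal-stripped FBS medium were dosed with compound titrations for 16 h at 37 °C; CCF4 β-lactamase readout (405 nm ex, 460/530 nm em). EC50 and efficacy from Hill fits, normalized to 50 nM calcitriol (100%) and DMSO (0%).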

[14] = qHTS assay for small molecule agonists of retinoid X receptor alpha signaling (AID 588544; calls by dose curve;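 for activation: 0% = DMSO basal wells and 100% = reference agonist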); conditions: HEK293T RXRa-UAS-bla, beta-lactamase reporter, 18 h; 530 nm emission
[15] = target: Retinoic acid receptor RXR-alpha (Homo sapiens) (UniProt P19793); assay: as above
Chain of Retinoic acid receptor RXR-alpha (Homo sapiens) (P19793 whole entry, looked up): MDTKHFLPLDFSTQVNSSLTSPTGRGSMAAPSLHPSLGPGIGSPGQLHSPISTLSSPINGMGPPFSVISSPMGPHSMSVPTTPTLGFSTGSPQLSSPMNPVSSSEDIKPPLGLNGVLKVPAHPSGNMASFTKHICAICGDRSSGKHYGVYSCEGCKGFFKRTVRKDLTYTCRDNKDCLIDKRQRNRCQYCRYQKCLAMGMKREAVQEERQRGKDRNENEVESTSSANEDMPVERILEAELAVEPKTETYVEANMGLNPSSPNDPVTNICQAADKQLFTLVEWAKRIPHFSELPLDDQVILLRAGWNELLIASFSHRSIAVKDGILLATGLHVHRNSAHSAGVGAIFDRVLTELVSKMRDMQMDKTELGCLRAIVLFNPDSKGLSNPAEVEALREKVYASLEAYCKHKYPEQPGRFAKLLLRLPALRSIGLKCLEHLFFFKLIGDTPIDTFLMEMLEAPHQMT

[16] = target: Thyroid hormone receptor beta (Homo sapiens) (UniProt P10828); assay: qHTS assay for small molecule agonists of thyroid hormone receptor beta signaling (AID 588545; calls by dose curve)
Chain of Thyroid hormone receptor beta (Homo sapiens) (P10828 whole entry, looked up): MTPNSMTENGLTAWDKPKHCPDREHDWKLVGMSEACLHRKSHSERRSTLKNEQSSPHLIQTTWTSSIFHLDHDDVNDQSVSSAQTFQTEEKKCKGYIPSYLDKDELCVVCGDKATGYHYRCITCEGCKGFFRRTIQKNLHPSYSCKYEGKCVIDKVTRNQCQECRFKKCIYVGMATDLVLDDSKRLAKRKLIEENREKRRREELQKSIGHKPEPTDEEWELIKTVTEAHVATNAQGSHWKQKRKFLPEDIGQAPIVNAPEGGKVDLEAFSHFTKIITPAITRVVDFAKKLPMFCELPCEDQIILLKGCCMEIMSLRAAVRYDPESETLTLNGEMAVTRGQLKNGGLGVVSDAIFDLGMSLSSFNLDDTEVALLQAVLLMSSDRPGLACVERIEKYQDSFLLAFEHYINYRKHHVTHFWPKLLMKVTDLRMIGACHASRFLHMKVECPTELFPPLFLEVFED
Procedure, shortened: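 In this cell-based screen, titrated compounds act on HEK 293 cells held in medium with 2% charcoal/dextran FBS, NEAA and pyruvate for 18 hrs at 37 C. Responses are expressed relative to T3 (10 nM) as 100% and basal DMSO as 0%.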

[17] = qHTS assay for small molecule antagonists of retinoid X receptor alpha signaling (AID 588546; active = well fitted inhibition curve with a large enough effect in the signal ratio, with a control signal flat, not every such curve was filed as active; the % refers to the signal ratio;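 note: cells stimulated with 9-cis-retinoic acid as agonist; % is set by controls: 0 for no effect and ±100 for the full control effect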); conditions: HEK293T RXRa-UAS-bla, beta-lactamase ratio, antagonist mode; measured here: W530 green channel, cytotoxicity proxy
Procedure, shortened: (§2)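 Beta-lactamase reporter inhibition, read as CCF4 fluorescence ratio (ex 405, em 460/530 nm) after 2 h at RT. HEK293T UAS-bla cells, 2500/well, were stimulated with 9-cis-RA at 500 or 100 nM final alongside test compound for 18 h at 37 C.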

[18] = target: Retinoic acid receptor RXR-alpha (Homo sapiens) (UniProt P19793); assay: as above; conditions: HEK293T RXRa-UAS-bla, beta-lactamase ratio, antagonist mode
Procedure, shortened: as §2

[19] = target: Thyroid hormone receptor beta (Homo sapiens) (UniProt P10828); assay: qHTS assay for small molecule antagonists of thyroid hormone receptor beta signaling (AID 588547; active = well fitted inhibition curve with a large enough effect in the signal ratio, with a control signal flat, not every such curve was filed as active; the % refers to the signal ratio;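 note: cells stimulated with 0.4 nM T3 agonist during compound exposure; % is set by controls: 0 for no effect and ±100 for the full control effect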); conditions: TR-UAS-bla HEK293, beta-lactamase ratio, antagonist mode, 18 h
Procedure, shortened: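 TR-UAS-bla GripTite HEK293 cells in 2% charcoal/dextran FBS medium; compounds 0.59 nM to 92 uM with T3 at 0.4nM final, 18 h at 37 C. Beta-lactamase read by CCF4 fluorescence (460/530 nm); Hill fits gave IC50 and efficacy.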

[20] = qHTS assay for small molecule agonists of the antioxidant response element (ARE) signaling pathway (AID 651741; active = well fitted activation curve with a large enough effect in the signal ratio; the % refers to the signal ratio; note: % of control where 0% means no effect)
Procedure, shortened: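 HepG2 ARE-bla cells plated at 2,000 cells/well and incubated 5 h at 37 C/5% CO2 received 23 nL compound in DMSO. After 16 h at 37 C, LiveBLAzer B/G FRET substrate was applied for 2 h at room temperature and fluorescence read.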

[21] = qHTS assay for small molecule activators of the nuclear factor-kappa B (NF-kB) signaling pathway (AID 651749; active = well fitted activation curve with a large enough effect in the signal ratio; the % refers to the signal ratio; note: % of control where 0% means no effect); conditions: NF-kB-bla ME-180 cells, beta-lactamase FRET ratio, 16 h; activation: stronger effect = higher value
Procedure, shortened: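 Incubation lasted 16 hr at 37C in 5% CO2 after 23 nL compound addition to ME-180 NF-kB-bla cells. Activation appears as beta-lactamase-mediated FRET loss.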

[22] = qHTS assay for environmental chemicals that activate the Aryl hydrocarbon Receptor (AhR) signaling pathway (AID 651777); conditions: 1A2-DRE human hepatoma cells, luciferase, 24 h; activation: stronger effect = higher value; note: % of control where 0% means no effect; nearly all actives have a fitted effect of over 15% in size
Procedure, shortened: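 Stable CYP1A2 promoter/DRE-luciferase human hepatoma line treated 24 hr; One-Glo luminescence, 30 min RT.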

[23] = target: Peroxisome proliferator-activated receptor alpha (Homo sapiens) (UniProt Q07869); assay: qHTS assay for small molecule agonists of the peroxisome proliferator-activated receptor alpha (PPARalpha) signaling pathway (AID 651778); conditions: PathHunter PPARalpha complementation, chemiluminescence, 6 h; stronger effect = higher value; note: % of control where 0% means no effect
Chain of Peroxisome proliferator-activated receptor alpha (Homo sapiens) (Q07869 whole entry, looked up, the tested form may be a part): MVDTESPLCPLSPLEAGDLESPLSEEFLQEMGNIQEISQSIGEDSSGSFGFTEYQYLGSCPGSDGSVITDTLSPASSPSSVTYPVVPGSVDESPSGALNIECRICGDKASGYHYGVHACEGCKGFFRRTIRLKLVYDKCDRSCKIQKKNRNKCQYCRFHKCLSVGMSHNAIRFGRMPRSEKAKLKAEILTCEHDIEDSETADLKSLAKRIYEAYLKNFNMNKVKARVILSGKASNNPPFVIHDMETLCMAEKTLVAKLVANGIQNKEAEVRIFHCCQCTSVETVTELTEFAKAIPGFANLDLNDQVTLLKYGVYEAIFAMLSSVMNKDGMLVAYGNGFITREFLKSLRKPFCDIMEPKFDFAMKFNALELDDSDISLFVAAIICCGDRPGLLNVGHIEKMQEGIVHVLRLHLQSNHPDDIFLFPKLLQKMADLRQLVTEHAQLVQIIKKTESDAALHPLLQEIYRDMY
Procedure, shortened: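 Enzyme-fragment complementation assay in which ligand-bound PPARalpha translocates and forms an active enzyme that generates chemiluminescence. Cells were plated overnight, exposed to compound for 6 hr at 37 C, and then given detection reagent for 60 min at room temperature.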

[24] = qHTS assay for small molecule agonists of the antioxidant response element (ARE) signaling pathway measured by Nrf2-dependant transcriptional activity (AID 720636; active = well fitted curve in the direction sought with a large enough effect in the repeat runs; an effect the other way counts as inactive or inconclusive;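 note: HepG2 cells with an ARE-driven luciferase reporter; % of control where 0% means no effect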)
Procedure, shortened: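 Reporter gene assay, HepG2 ARE-luc: 16 hr compound, 37 C, 5% CO2; read-out luciferase luminescence.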

[25] = qHTS assay for small molecule agonists of the antioxidant response element (ARE) signaling pathway measured by Nrf2-dependant transcriptional activity - cell viability counter screen (AID 720653; active = well fitted curve in the direction sought with a large enough effect in the repeat runs; an effect the other way counts as inactive or inconclusive; note: % is set by controls: 0 for no effect and ±100 for the full control effect); conditions: ARE-bla HepG2 viability, CellTiter-Glo ATP luminescence, 16 h; stronger effect = lower value
Procedure, shortened: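 ARE-bla HepG2 cells treated with compounds for 16 h at 37C; this counter screen measures viability as intracellular ATP by CellTiter-Glo luminescence after 30 min at room temperature.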

[26] = qHTS assay for cell viability of HEK293 cells (AID 743288); conditions: ATP luminescence (CellTiter-Glo), 18 h; max response: stronger effect = lower value; note: % is set by controls: 0 for no effect and ±100 for the full control effect; nearly all actives have a fitted effect of over 50% in size
Procedure, shortened: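 Parental HEK293 cells were seeded at 2,000 cells/well, rested at least 5 h at 37 C, then exposed to compounds in DMSO for 18 h at 37 C. Viability was read as ATP-dependent luciferase luminescence after 30 min at room temperature.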

[27] = qHTS assay for cell viability of the p53RE-bla HCT-116 cell line (AID 743292); note: % is set by controls: 0 for no effect and ±100 for the full control effect; nearly all actives have a fitted effect of over 55% in size
Procedure, shortened: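 Readout: CellTiter-Glo luminescence after 30 min RT. Treatment: compounds in DMSO, 16 h, 37 C. Cells: CellSensor p53RE-bla HCT-116, 4,000/well, preincubated 5 h.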

[28] = target: Nuclear receptor subfamily 1 group I member 2 (Rattus norvegicus) (UniProt Q9R1A7); assay: qHTS assay for small molecule activators of the rat pregnane X receptor (rPXR) signaling pathway (AID 651751; call rule not given here; note: 0% is about no effect); conditions: rPXR reporter cells, luciferase (One-Glo), 24 h
Chain of Nuclear receptor subfamily 1 group I member 2 (Rattus norvegicus) (Q9R1A7 whole entry, looked up): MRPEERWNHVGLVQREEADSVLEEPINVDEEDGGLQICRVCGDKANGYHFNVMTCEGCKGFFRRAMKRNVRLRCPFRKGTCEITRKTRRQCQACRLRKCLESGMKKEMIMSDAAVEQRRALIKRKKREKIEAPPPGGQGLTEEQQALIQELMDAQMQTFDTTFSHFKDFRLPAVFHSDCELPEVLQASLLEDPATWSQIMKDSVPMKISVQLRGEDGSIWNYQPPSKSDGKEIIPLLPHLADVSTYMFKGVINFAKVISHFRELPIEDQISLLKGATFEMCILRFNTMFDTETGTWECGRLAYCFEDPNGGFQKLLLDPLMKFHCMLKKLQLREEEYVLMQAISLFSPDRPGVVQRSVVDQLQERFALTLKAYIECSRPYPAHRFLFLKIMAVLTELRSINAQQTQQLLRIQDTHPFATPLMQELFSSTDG

[29] = qHTS assay for small molecule activators of the human pregnane X receptor (PXR) signaling pathway (AID 720659; call rule not given here; note: 0% is about no effect)
[30] = measured here: cell count channel max response
[31] = measured here: lipid channel max response

OC[C@@H]1CCCN2CCCC[C@@H]12
-31.5%: max response [2, 31]
inactive: Potency [1] | activity change, negative = inhibition [2] -9.64% | outcome [3]
-24.5%: max response [2, 30]

CNC(=O)Oc1ccccc1OC(C)C
11.3%: max response [2, 30]
inactive: Potency [1] | Potency [4] | activity change, negative = inhibition [2] 5.74% | Potency [5] | Potency [6] | activation [7] -7.67% | outcome [8] | Potency [10] | outcome [11] | outcome [12] | outcome [13] | Potency [15] | outcome [16] | max response [18] -31.5% | activity change % (negative = inhibition) [19] 16.1% | Potency [20] | activation [21] -2.6% | activation [22] -1.13% | max response [23] 0.062% | outcome [24] | max response [25] -4.9% | max response [26] -6.22% | Potency [27] | max response [28] -0.132% | outcome [29]
-6.53%: max response [17]
17.8%: max response [9]
18.3%: max response [2, 31]
-0.248%: max response [14]
